# Shiga inhibitor = Shiga toxin inhibition | actives 9.2% (n = 290,000) | Vero cells, Shiga toxin protein synthesis inhibition reporter | inhibition, % at 38.7 µM; in the data active = inhibition mostly above about 28%, no sharp cut-off; inactive = mostly below about 43%; also: 0% is about no effect
# Cycloheximide cs = affects cycloheximide protein synthesis inhibition readout, counter-screen; cell reporter, cycloheximide protein synthesis inhibition counterscreen; max response, %; actives 12% (n = 300,000); AID 2314; in the data active = max response mostly above about 13%, no sharp cut-off; inactive = mostly below about 14%; also: read at 38.3 µM for the half of the compounds with a filed dose; 0% is about no effect
# LmPK inh = LmPK (Leishmania mexicana) enzyme inhibition; Q27686; purified LmPK, Kinase-Glo ATP luminescence, 1 h; Potency, µM (doses to about 57.5 µM), without a hit: at the highest dose activity change, negative = inhibition, hits mostly inhibitors; actives 0.37% (n = 290,000); also: potency is read from the fitted curve at half-maximal effect; % is scaled to controls: 0 for no effect and ±100 for the full control effect
# Target sequence (Q27686 whole entry, looked up): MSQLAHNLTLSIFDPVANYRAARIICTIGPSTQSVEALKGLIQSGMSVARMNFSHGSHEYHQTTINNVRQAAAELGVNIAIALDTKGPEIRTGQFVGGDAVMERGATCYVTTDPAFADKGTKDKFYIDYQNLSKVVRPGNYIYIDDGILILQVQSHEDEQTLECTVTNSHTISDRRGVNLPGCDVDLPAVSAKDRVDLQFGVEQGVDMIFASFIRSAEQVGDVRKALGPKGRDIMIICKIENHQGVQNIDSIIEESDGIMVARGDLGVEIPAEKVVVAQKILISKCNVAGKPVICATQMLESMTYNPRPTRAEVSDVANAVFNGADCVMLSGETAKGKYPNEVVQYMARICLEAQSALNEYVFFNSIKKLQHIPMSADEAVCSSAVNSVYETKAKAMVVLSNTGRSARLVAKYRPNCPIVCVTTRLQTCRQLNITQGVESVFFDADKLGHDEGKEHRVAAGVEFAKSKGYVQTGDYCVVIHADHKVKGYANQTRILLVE
#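 qHTS format; LmPK 0.1 nM; substrates PEP 0.5 mM and ADP 0.1 mM. One-hour room-temperature incubation, then coupled luciferase luminescence; 0.5 nM enzyme wells mark activation.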
# Tb PYK inh = inhibitors of Trypanosoma brucei pyruvate kinase | TbPYK enzyme, Kinase-Glo Plus ATP luminescence, 45 min | Potency, µM (top dose mostly 76.8 µM), for the others: top-dose activity, negative = inhibition, actives largely listed as inhibitors | actives 0.12% (n = 410,000) | AID 624173; also: potency is read from the fitted curve at half-maximal effect; % is scaled to controls: 0 for no effect and ±100 for the full control effect; nearly all actives have a fitted effect of over 50% in size
#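 Luminescence from Kinase-Glo Plus, added after a 45-minute room-temperature reaction, served as the end-point read-out. The enzyme and substrate were preincubated with compound before ADP (130 uM final) initiated turnover. Concentration-effect curves came from normalized qHTS data.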
# FBPA Giardia inh = blocks Giardia fructose-bisphosphate aldolase activity | A8B2U2 | purified Giardia FBPA | Potency, µM (titrated, usually from 59.6 µM), without a hit: at the highest dose activity, negative = inhibition, actives largely listed as inhibitors | actives 0.71% (n = 290,000) | AID 2451; also: potency is read from the fitted curve at half-maximal effect; % is scaled to controls: 0 for no effect and ±100 for the full control effect; nearly all actives have a fitted effect of over 55% in size
#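 Giardia FBPA (40 nM reagent) was preincubated 10 min at RT with compound (up to 57.5 uM final), then substrate plus GAPDH/TPI/NAD/arsenate coupling system with diaphorase/resazurin was added; resorufin fluorescence (525/598 nm) was read after 20 min.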
# RE007 growth inh = less growth of the S. pombe RE007 Vpr strain; S. pombe RE007 Vpr strain, BacTiter-Glo ATP luminescence, 24 h; Potency, µM (top dose mostly 92.2 µM), for the others: top-dose activity change, negative = less growth, hits mostly inhibitors; actives 0.21% (n = 360,000); AID 651644; active = well fitted falling curve with a large enough effect; inconclusive = small, poorly fitted or top-dose-only effect; inactive = no such curve, though single readings can be large or run the other way; also: potency is read from the fitted curve at half-maximal effect; % is scaled to controls: 0 for no effect and ±100 for the full control effect; nearly all actives have a fitted effect of over 50% in size
#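 Fission yeast RE007 carrying one integrated HIV-1 vpr copy, seeded at OD 0.01 in PMG+AL medium with 23 nL pinned compound. Grown 24 h at 30 degrees; viability read by BacTiter-Glo luminescence after 5 min.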
# * = called active by the depositor; ? = inconclusive; · = no result given; [ ] = dose if it differs, or a comment. The sample as a whole holds a higher share of hits than the screen did. Unless noted, calls follow the shape of the dose curve; as a rule, active = well fitted curve in the direction sought with a large enough effect; inconclusive = small, poorly fitted or top-dose-only effect, or another doubt; inactive = no such curve, though single readings can be large; an effect the other way counts as inactive or inconclusive.
SMILES,Shiga inhibitor,Cycloheximide cs,LmPK inh,Tb PYK inh,FBPA Giardia inh,RE007 growth inh
CC(C)C(=O)Nc1cccc(NC(=O)c2cccc(F)c2)c1,-12,-3,-1%,4%,-4%,6%
Cc1c(C(=O)NCCN(C)C)oc2c1-c1nn(Cc3cccc(Cl)c3)cc1CC2,·,·,·,-3%,·,·
COn1c(-c2ccc(C)cc2)nc2ncccc21,30,21*,-8%,-13%,-1%,-2%
Cc1ccc2nc(-c3cccc(NC(=O)c4cccc5c(Cl)cccc45)c3)oc2c1,·,·,·,-3%,·,·
O=C(NCCc1ccccc1)c1cnc2sc(N3CCCCC3)nn2c1=O,·,·,·,0%,·,·
Nc1c(Br)cc(Br)c2cccnc12,-8,-7,·,·,·,·
CSc1ccccc1OCc1cc(C(=O)NC(C)Cc2cccc(C)n2)no1 (centres undefined),88*,49*,2%,2%,-1%,3%
Cc1cc(-c2ccccc2)nc(N/N=C/c2ccc(O)cc2O)n1,91*,23*,-1%,0%,20%,?
COc1cccc(C2=NNC(=NCc3ccccc3)SC2)c1,47*,41*,1%,-10%,-1%,7%
COc1ccc(CC(=O)NCc2ccc(Cl)cc2)cc1S(=O)(=O)N1CCOCC1,·,·,·,-2%,·,1%
CN1CCc2c(sc3nc(NN)n(-c4ccc(Cl)cc4)c(=O)c23)C1,29*,7,-2%,-8%,6%,·
O=C(N/N=C/c1ccc(-c2ccccc2[N+](=O)[O-])o1)c1cccnc1,6,16*,-10%,4%,?,-5%
COc1cccc(N2CC(NC(=O)COc3ccc4ccccc4c3)CC2=O)c1 (centres undefined),·,·,·,1%,·,·
COc1ccc(-c2nc(SCC(=O)NCC3CCCO3)c(-c3ccc(Cl)cc3)[nH]2)cc1 (centres undefined),·,·,·,-1%,·,·
Cc1[nH]c2ccccc2c1C(=O)/C=C/c1ccccc1,56*,37*,-3%,-19%,-9%,-4%
COC(=O)[C@H](CC(C)C)NCc1cccc(CN[C@@H](CC(C)C)C(=O)OC)c1,-3,1,-4%,2%,-4%,-14%
O=C1C2CC=CCC2C(=O)N1c1ccc(NCCc2ccc(O)cc2)c([N+](=O)[O-])c1 (centres undefined),63*,33*,4%,-3%,-4%,11%
COc1ccc(NC(=O)c2noc3c2CCCCC3)cc1,83*,42*,5%,-1%,0%,-18%
CCOC(=O)CNC(=O)CSc1ncnc2c1cnn2-c1ccccc1,-6,9,-4%,-2%,0%,4%
CCCCc1ccc(-c2ccc(Br)cc2)nc1,86*,35*,-11%,3%,0%,15%
CS(=O)(=O)N1CCC(C(=O)NCc2ccc(Cl)cc2)CC1,-5,-1,-9%,0%,-2%,-11%
Oc1ccc(N=Nc2ccc3c(c2)OCO3)c2ccccc12,78*,58*,-15%,·,10%,·
Cc1ccc(-c2cn3cccc(C)c3n2)cc1NS(=O)(=O)c1ccccc1,·,·,·,3%,·,·
O=C(CCOc1ccccc1)Nc1ccnn1C1CCN(C(=O)CCC(F)(F)F)CC1,25,23*,7%,4%,·,0%
CN1N=C(C(=O)Nc2ccc3c(c2)CCC3)CCC1=O,76*,28*,-12%,-1%,5%,-6%
SMILES,Shiga inhibitor,Cycloheximide cs,LmPK inh,Tb PYK inh,FBPA Giardia inh,RE007 growth inh
N/C(=N\OC(=O)COc1ccc2ccccc2c1Br)c1cccnc1,103*,16*,0%,·,0%,·
O=C(NC1CCCC1)c1cc(-c2ccccc2O)on1,91*,34*,-6%,-9%,1%,-13%
C=CCNC(=S)NC(=O)c1ccc(C)c(Br)c1,100*,38*,0%,-5%,?,?
c1ccc(OCCSc2ncnc3nc[nH]c23)cc1,·,·,·,-5%,·,7%
COc1ccc(CNc2cccc(C)n2)c(O)c1,11,3,-4%,4%,9%,-4%
Cc1ccc(C(=O)CCNc2ccccc2)o1,76*,27*,-4%,4%,-3%,11µM*
CCCCCC(=O)Nc1ccc(-c2csc(C)n2)cc1,77*,46*,1%,11%,-11%,-16%
COc1ccc(OC)c2c1C(=O)c1ccccc1C2=O,-10,-2,-15%,0%,?,-8%
CSc1nc(-c2ccccc2)nn1C(=O)c1ccccc1,45,14*,1%,4%,2%,15%
COc1cc(/C=N/NC(=O)C2COc3ccccc3O2)ccc1O (centres undefined),20,-4,-2%,5%,0%,-7%
O=C(c1cc(-c2ccccc2)nc2ccccc12)N1CCN(c2ccccc2O)CC1,46*,15*,-4%,-7%,·,-7%
NNC(=O)c1cccc(COc2ccccc2Br)c1,100*,81*,-5%,3%,-6%,-5%
COc1cccc(C(=O)COC(=O)c2ccc(NC(=O)c3ccccc3)cc2)c1,·,·,·,-1%,·,-7%
COc1ccc2oc(C(=O)N(C)Cc3ccc(OC(F)F)cc3)c(C)c2c1,5,15,4%,4%,·,25%
CCCCCNC(=O)c1ccc2c(c1)nc(C)n2-c1cccc(C)c1,·,·,·,-5%,·,·
CCOC(=O)N1CCN(C(=O)C[C@@H]2C[C@@]3(C(=O)OCC)CCCC=C3N(Cc3ccccc3)C2=O)CC1,·,·,·,·,·,1%
CCOC(=O)C1(C)CCN1C(=O)c1csnn1 (centres undefined),·,·,·,-1%,·,7%
COc1ccc2nc(C)cc(N/N=C/c3cccc(OC)c3O)c2c1,14,10,1%,-2%,9%,-14%
CCOc1ccc(S(=O)(=O)NCc2ccc3c(c2)CCN3C(=O)c2ccc(C)cc2)cc1,·,·,·,-2%,·,·
COc1ccccc1C(O)Cc1nc2ccccc2n1C (centres undefined),108*,63*,-4%,0%,-2%,-2%
COc1ccc(CNC(=O)CCCc2nnc3n(C(C)C)c(=O)c4sccc4n23)cc1,·,·,·,6%,·,·
Cc1ccc(N=CC=C2OC(C)(C)C(C)(C)O2)cc1,66*,20*,-2%,10%,1%,0%
Cc1ccc(NC(=O)CN(C)S(=O)(=O)c2cccs2)cc1C,90*,35*,9%,-9%,-5%,-1%
O=C(N/N=C/c1c(O)n(C2CC2)c(=S)[nH]c1=O)c1ccccc1O,26,25*,3%,1%,7%,14%
CC(C)[C@H](NC(=O)[C@@H]1Cc2ccccc2CN1C(=O)OC(C)(C)C)C(=O)NCc1ccco1,12,-3,2%,6%,·,-5%
